# Assay results: PubChem BioAssay (Tox21)
# Inconclusive results are not listed. The source made the active and inactive calls. The call rests on the fitted dose curve; in most records, active means well fitted activation curve with a large enough effect in the repeat runs; inconclusive means weak or mixed curves; inactive means flat fitted curve, though single readings scatter.
# Experiment: A CellTox Green Cytotoxicity Assay to monitor cytotoxicity in HepG2 cells - 40 hour (AID 1224879); further: nearly all actives have a fitted effect of over 40% in size
# Details: CellTox Green fluorescence; series mostly up to 76.8 µM; cytotoxicity increase: at the top concentration
# Source text: National Center for Advancing Translational Sciences [NCATS]
# NIH Chemical Genomics Center [NCGC]
# U.S. Environmental Protection Agency [EPA]
# National Institutes of Environmental Health Sciences [NIEHS]
# National Toxicology Program [NTP]
# Cell-based models are critical for drug discovery. Determining the natural cytotoxic effects resulting from test compounds is an essential research activity. A CellTox Green Cytotoxicity Assay to monitor cytotoxicity in real time of continues cell culture during 40 hours of the compound treatment was used to screen Tox21 10K library compounds in HepG2 cells. CellTox Green Cytotoxicity Assay is a nonlytic, homogeneous, biofluorescent method to measure cytotoxicity in cell culture after experimental manipulation. The assay system uses a proprietary asymmetric cyanine dye that is excluded from viable cells but preferentially stains the dead cell's DNA. […] Viable cells produce no appreciable increases in fluorescence. Therefore, the fluorescence signal produced by the binding interaction with dead cell DNA is proportional to cytotoxicity.
# The mixture of HepG2 cell suspension and reagents were dispensed at 600cells/6 ul/well in 1536-well tissue culture treated black solid bottom plates using a Multidrop dispenser. After the assay plates were incubated at a 37 C/5% CO2 incubator for 5 hours, 23 nL of compounds dissolved in DMSO, positive and negative controls was transferred to the assay plate by a pintool work station. The plates were incubated at 37 C for 40 hours. The fluorescence intensity were measured at 0h, 8h, 16h, 24h, 32h and 40h time points using ViewLux plate reader during compound treatment.
# On the % scale 0 is the no-effect control and ±100 the full control effect; potency means the concentration at half of the fitted maximal effect.
Structure (SMILES),cytotoxicity increase,Potency
O=C1OC(=O)c2cc([N+](=O)[O-])ccc21,-4.68% (inactive),
CCCCc1ccc(N)cc1,23.3% (inactive),
CCCCCCC(CCCCCCCCCCC(=O)OCC(COC(C)=O)OC(C)=O)OC(C)=O (stereo not given),9.44% [at 35.3 µM] (inactive),
N#CCN(CC#N)CCN(CC#N)CC#N,-5.02% (inactive),
COC(=O)CCCC(=O)O,-9.41% (inactive),
Cc1onc(-c2ccccc2)c1-c1ccc(S(N)(=O)=O)cc1,1.64% [at 35.3 µM] (inactive),
COc1ccc2cc(C=O)ccc2c1,0.574% [at 35.3 µM] (inactive),
C#CC(O)CCCCC (stereo not given),-4.45% (inactive),
CC(C)CCCC(C)NCCC(C)C (stereo not given),-0.406% [at 35.3 µM] (inactive),
CC(=O)NC(Cc1ccccc1)C(=O)O (stereo not given),-13% [at 35.3 µM] (inactive),
COc1cc(C(=O)N2CCOCC2)cc(OC)c1OC,-8.08% [at 35.3 µM] (inactive),
COC[C@H](c1ccc(C(F)(F)F)cc1)N1CCN(C2(C)CCN(C(=O)c3c(C)ncnc3C)CC2)C[C@H]1C,15.8% [at 35.3 µM] (inactive),
C=CCSCC1Nc2cc(Cl)c(S(N)(=O)=O)cc2S(=O)(=O)N1 (stereo not given),1.9% [at 35.3 µM] (inactive),
CCCCCCCCCCCCCCC,-0.76% (inactive),
Nc1nc2c(ncn2CCC(CO)CO)c(=O)[nH]1,-8.23% [at 35.3 µM] (inactive),
NC(=O)Nc1nc2ccccc2[nH]1,3.8% (inactive),
CC(C)CCCCCCN,9.13% (inactive),
C=C(C)[C@H]1CC=C(C)CC1,-0.506% (inactive),
Oc1ccc2c(c1)OC[C@@H](N1CCC(O)(c3ccc(F)cc3)CC1)[C@H]2O,-8.96% [at 35.3 µM] (inactive),
C#CC(O)C(CC)CCCC (stereo not given),10.7% (inactive),

Structure (SMILES),cytotoxicity increase,Potency
NS(=O)(=O)c1cc2c(cc1C(F)(F)F)NC(Cc1ccccc1)NS2(=O)=O (stereo not given),-12.4% [at 35.3 µM] (inactive),
C1CCCCCCCCCCC1,-12.7% [at 15.8 µM] (inactive),
COc1ccc(NC(C)=O)cc1,0.959% (inactive),
COC(C(=O)O)c1ccccc1 (stereo not given),-7.14% (inactive),
C=CCOc1nc(OCC=C)nc(OCC=C)n1,-0.732% (inactive),
Nc1ccn(C2CO[C@H](CO)O2)c(=O)n1 (stereo not given in full),,7.56 µM (active)
CC(=O)CCc1ccc(O)cc1,-9.14% (inactive),
NC(=O)c1ncn([C@@H]2O[C@H](CO)[C@@H](O)[C@H]2O)c1N,9.49% [at 35.3 µM] (inactive),
Oc1cc(O)c2c(c1)O[C@H](c1ccc(O)c(O)c1)[C@H](O)C2,1.91% [at 35.3 µM] (inactive),
CC(C)COC(=O)C(C)C,-9.35% (inactive),
C1C2OC2C2C1C1CC2C2OC12 (stereo not given),2.85% (inactive),
O=C(O)/C=C/c1ccc(/C=C/C(=O)O)cc1,-1.2% [at 35.3 µM] (inactive),
CC(C)[C@H](N)C(=O)OCCOCn1cnc2c(=O)[nH]c(N)nc21,-9.15% [at 35.3 µM] (inactive),
O=C(O)c1ccccc1S,5.47% [at 35.3 µM] (inactive),
CCC(=O)c1cccc(Cl)c1,-18.2% (inactive),
CO[Si](CCCNCCC[Si](OC)(OC)OC)(OC)OC,-3.22% (inactive),
OC[C@H]1O[C@@H]2O[C@H]3[C@H](O)[C@@H](O)[C@@H](O[C@H]4[C@H](O)[C@@H](O)[C@@H](O[C@H]5[C@H](O)[C@@H](O)[C@@H](O[C@H]6[C@H](O)[C@@H](O)[C@@H](O[C@H]7[C@H](O)[C@@H](O)[C@@H](O[C@H]8[C@H](O)[C@@H](O)[C@@H](O[C@H]9[C@H](O)[C@@H](O)[C@@H](O[C@H]1[C@H](O)[C@H]2O)O[C@@H]9CO)O[C@@H]8CO)O[C@@H]7CO)O[C@@H]6CO)O[C@@H]5CO)O[C@@H]4CO)O[C@@H]3CO,0.947% [at 35.3 µM] (inactive),
CC(=O)N[C@@H](CCC(N)=O)C(=O)O,-1.32% [at 35.3 µM] (inactive),
CCCCC=O,5.02% (inactive),
CN1[C@@H]2CC[C@H]1CC(NC(=O)n1c(=O)[nH]c3ccccc31)C2 (stereo not given in full),-3.03% [at 35.3 µM] (inactive),
